Bioassay records from PubChem BioAssay.
Shown are actives, neighbours in structure and some others; about 4.1% of the full set was active somewhere.
hcDAF12 agonist: activators of H. contortus DAF-12 nuclear receptor. HEK293 hcDAF-12 lit1-tk-luc reporter, luminescence; 0% DMSO, 100% Δ7-dafachronic acid. activation, % at 6.8 µM. 370,000 tested, 1.4% active;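 active = activation above the mean of all tested compounds plus 3 SD, cut at about 5.5% in these data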;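 note: 100% = response to 3 µM Δ7-dafachronic acid high control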
DAX1 inh-1: DAX1 (NR0B1) inhibition, primary screen. HEK293T StAR-luciferase reporter, SF-1/DAX-1 repression relief. inhibition, % at 6.8 µM. 370,000 tested, 1.1% active. AID 652010;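 active = inhibition above the mean over all tested compounds plus 3 SD, cut at about 3.6% in these data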;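 note: 0% = DAX-1 cells with DMSO and 100% = cells lacking DAX-1 with DMSO; higher inhibition means more luminescence from relief of DAX-1 repression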
ssDAF-12 act: activators of S. stercoralis DAF-12 nuclear receptor | 370,000 tested, 1% active | activation, % at 6.8 µM | HEK293 ssDAF-12/GRIP1 lit1-tk-luc reporter, luminescence; % of 3 µM dafachronic acid response;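 active = activation above the mean over all tested compounds plus 3 SD, cut at about 0.9% in these data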;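 note: 0% = DMSO-only wells and 100% = 3 µM delta7-dafachronic acid wells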
hgDAF-12 ag: hgDAF-12 agonism, primary luciferase screen; 370,000 tested, 1.8% active; HEK293 GAL4-hgDAF12 UAS-luciferase reporter, agonist luminescence; normalized to butyrate control; activation, % at 6.8 µM;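 active = activation above a cutoff set at the mean of all screened compounds plus 3 SD, cut at about 10% in these data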;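 note: 0% = DMSO wells and 100% = sodium butyrate wells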
DAX1 inh-2: inhibits human nuclear receptor DAX1. HEK293 Gal4-DAX1 luciferase reporter, luminescence. inhibition, % at 6.75 µM. 340,000 tested, 0.99% active. AID 504766;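 active = inhibition above the mean over all tested compounds plus 3 SD, cut at about 4.2% in these data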;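 note: 0% = DAX1-transfected cells with DMSO and 100% = empty-vector control cells with DMSO; inhibition shows as a rise in luminescence from relieved DAX1 repression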
Target sequence (P51843 207-470 limits assumed): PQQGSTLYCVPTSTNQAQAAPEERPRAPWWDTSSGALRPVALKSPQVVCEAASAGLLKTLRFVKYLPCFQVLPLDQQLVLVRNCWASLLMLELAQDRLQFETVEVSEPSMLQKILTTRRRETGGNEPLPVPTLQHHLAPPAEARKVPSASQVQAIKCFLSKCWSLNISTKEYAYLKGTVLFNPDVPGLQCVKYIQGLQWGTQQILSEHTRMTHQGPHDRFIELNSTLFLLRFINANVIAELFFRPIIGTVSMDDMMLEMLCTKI
Active calls of the source: *.

COc1ccc(Cl)cc1NC(=O)COC(=O)Cc1cc(OC)c(OC)c(OC)c1 was read as hcDAF12 agonist 0, DAX1 inh-1 -1, ssDAF-12 act 2.8*, hgDAF-12 ag 0 and DAX1 inh-2 -1.
For CN(Cc1ccccc1)S(=O)(=O)c1cccc(C(=O)OCc2ccccc2)c1 the results were hcDAF12 agonist -1, DAX1 inh-1 0, ssDAF-12 act -1 and hgDAF-12 ag 0.
`C=CCN(CC#CC1=CCCCC1)CC1CC1` gave hcDAF12 agonist -1, DAX1 inh-1 0, ssDAF-12 act -1 and hgDAF-12 ag -2.
`Nc1[nH]c(N=NC(=O)c2ccccc2)c2ccccc12` gave hcDAF12 agonist 3, DAX1 inh-1 1, ssDAF-12 act 0, hgDAF-12 ag 2 and DAX1 inh-2 1.
For O=C(CN1CCc2ccccc21)NC(=O)NCc1ccco1 the results were hcDAF12 agonist 3, DAX1 inh-1 0, ssDAF-12 act 1.0*, hgDAF-12 ag 1 and DAX1 inh-2 0.
Screening NC(=O)c1ccc(Cn2c(C(=O)c3ccc(Cl)cc3)c3ccccc3[n+]2[O-])cc1 returned hcDAF12 agonist 5.7*, DAX1 inh-1 0, ssDAF-12 act 0, hgDAF-12 ag 1 and DAX1 inh-2 0.
Screening COCCNC(=O)C(=O)NNS(=O)(=O)c1ccc(Cl)cc1 returned hcDAF12 agonist 0, DAX1 inh-1 0, ssDAF-12 act -2, hgDAF-12 ag -1 and DAX1 inh-2 4.5*.
For O=C(CCc1nnc(C2CCCCC2)o1)NCc1ccc(F)c(F)c1 the results were hcDAF12 agonist 0, DAX1 inh-1 0, ssDAF-12 act -1, hgDAF-12 ag -1 and DAX1 inh-2 5.6*.
Screening Cc1ccc(C(=O)NC(=S)Nc2cccnc2Cl)cc1 returned hcDAF12 agonist 4, DAX1 inh-1 2, ssDAF-12 act 0, hgDAF-12 ag 12* and DAX1 inh-2 1.
COc1cccc(-c2cccc(NC(=O)C3CCN(CC4CCOC4)CC3)c2)c1 (configuration not stated) was read as hcDAF12 agonist 3, DAX1 inh-1 1, ssDAF-12 act 0, hgDAF-12 ag 5 and DAX1 inh-2 0.
`O=c1c2ccccc2nc2n1CCC2` gave hcDAF12 agonist 0, DAX1 inh-1 0, ssDAF-12 act -2, hgDAF-12 ag 2 and DAX1 inh-2 2.
Screening CSCCC(NC(=O)c1ccco1)C(=O)NC1CCC(C)CC1 (configuration not stated) returned hcDAF12 agonist 3, DAX1 inh-1 3.7*, ssDAF-12 act -1, hgDAF-12 ag 2 and DAX1 inh-2 0.
Screening CC1CCCCC1NC(=O)c1cc(Cl)nc2ccccc12 (configuration not stated) returned hcDAF12 agonist 3, DAX1 inh-1 2, ssDAF-12 act 1.4*, hgDAF-12 ag 5 and DAX1 inh-2 2.
For CC(=O)Nc1cccc(OCC(=O)Nc2ccccc2)c1 the results were hcDAF12 agonist 1, DAX1 inh-1 2, ssDAF-12 act 0, hgDAF-12 ag 7 and DAX1 inh-2 1.
Screening CCOc1ccc(-c2cc(C(=O)O)c3ccccc3n2)cc1 returned hcDAF12 agonist 5, DAX1 inh-1 3, ssDAF-12 act 0, hgDAF-12 ag 11* and DAX1 inh-2 -1.
c1coc(-c2nc3ccccc3nc2-c2ccco2)c1 was read as hcDAF12 agonist 2, DAX1 inh-1 0, ssDAF-12 act -1, hgDAF-12 ag -1 and DAX1 inh-2 -1.
Screening COC(=O)[C@@H](Cc1ccccc1)NC(=O)[C@H]1O[C@@H](n2cnc3c(N)ncnc32)[C@H](O)[C@@H]1O returned hcDAF12 agonist -1, DAX1 inh-1 -1, ssDAF-12 act -1 and hgDAF-12 ag 4.
CCCOc1cccc(C(=O)Nc2ccc(Br)cc2F)c1 was read as hcDAF12 agonist 4, DAX1 inh-1 2, ssDAF-12 act -1, hgDAF-12 ag 11* and DAX1 inh-2 3.
For O=c1[nH]c2ccccc2cc1-c1nnn(-c2ccc(Cl)c(Cl)c2)n1 the results were hcDAF12 agonist 4, DAX1 inh-1 0, ssDAF-12 act 0, hgDAF-12 ag 2 and DAX1 inh-2 0.
`COc1ccc(-c2csc(NC(=O)COC(=O)c3ccco3)n2)cc1` gave hcDAF12 agonist 3, DAX1 inh-1 2, ssDAF-12 act -1, hgDAF-12 ag 11* and DAX1 inh-2 -1.
`Cc1c(-n2c(O)c(C3=c4ccccc4=NC3=O)sc2=O)c(=O)n(-c2ccccc2)n1C` gave hcDAF12 agonist 2, DAX1 inh-1 1, ssDAF-12 act 1.1*, hgDAF-12 ag 0 and DAX1 inh-2 0.
COc1ccc(/C=N/Nc2ccccc2C(=O)O)cc1Cn1cc([N+](=O)[O-])cn1 was read as hcDAF12 agonist 2, DAX1 inh-1 1, ssDAF-12 act 1.1*, hgDAF-12 ag 8 and DAX1 inh-2 3.
COc1ccc(CC(=O)NNC(=O)c2nn(Cc3ccccc3)c(=O)c3ccccc23)cc1OC was read as hcDAF12 agonist -1, DAX1 inh-1 1, ssDAF-12 act -1, hgDAF-12 ag 4 and DAX1 inh-2 5.1*.
Screening CCN(CC)C(=O)CC[C@@H]1CC[C@]2(CCCN(Cc3nccs3)C2)O1 returned hcDAF12 agonist 1, DAX1 inh-1 1, ssDAF-12 act -1 and hgDAF-12 ag 6.
`CCN(CC)S(=O)(=O)c1ccc(N2CCCC2)c(NC(=O)Cc2cc(OC)c(OC)c(OC)c2)c1` gave hcDAF12 agonist -2, DAX1 inh-1 -1, ssDAF-12 act -1, hgDAF-12 ag 0 and DAX1 inh-2 4.7*.
`COc1ccc(NC(=O)/C=C/c2ccco2)cn1` gave hcDAF12 agonist 3, DAX1 inh-1 2, ssDAF-12 act -1, hgDAF-12 ag 9 and DAX1 inh-2 0.
Screening CCOC(=O)NC(=O)CSc1nc(-c2ccc(C)c(C)c2)cn1-c1ccccc1 returned hcDAF12 agonist 5.7*, DAX1 inh-1 2, ssDAF-12 act 0, hgDAF-12 ag 10 and DAX1 inh-2 1.
Cc1ccc(C2C(C(=O)O)c3ccccc3C(=O)N2C)c(C)c1 (configuration not stated) was read as hcDAF12 agonist 0, DAX1 inh-1 1, ssDAF-12 act -1, hgDAF-12 ag -2 and DAX1 inh-2 0.
Screening C/C(=N/Nc1ccccc1[N+](=O)[O-])c1ccc([N+](=O)[O-])cc1 returned hcDAF12 agonist 6.4*, DAX1 inh-1 0, ssDAF-12 act 0, hgDAF-12 ag 1 and DAX1 inh-2 1.
For Cc1ccc(NC(=S)NNC(=O)c2cnccn2)cc1 the results were hcDAF12 agonist -2, DAX1 inh-1 -1, ssDAF-12 act -1 and hgDAF-12 ag -1.
